Among the data in ChEMBL document CHEMBL2218924, “A broad activity screen in support of a chemogenomic map for kinase signalling research and drug discovery” (Biochem J, 2013) are residual activity values, retold here.

Each structure is given as a SMILES string.

The residual activity is the signal under treatment as a percentage of the control signal.

In assay [1] the target is T1, Serine/threonine-protein kinase TAO2 (Homo sapiens) (UniProt Q9UL54).
T1 sequence (whole entry): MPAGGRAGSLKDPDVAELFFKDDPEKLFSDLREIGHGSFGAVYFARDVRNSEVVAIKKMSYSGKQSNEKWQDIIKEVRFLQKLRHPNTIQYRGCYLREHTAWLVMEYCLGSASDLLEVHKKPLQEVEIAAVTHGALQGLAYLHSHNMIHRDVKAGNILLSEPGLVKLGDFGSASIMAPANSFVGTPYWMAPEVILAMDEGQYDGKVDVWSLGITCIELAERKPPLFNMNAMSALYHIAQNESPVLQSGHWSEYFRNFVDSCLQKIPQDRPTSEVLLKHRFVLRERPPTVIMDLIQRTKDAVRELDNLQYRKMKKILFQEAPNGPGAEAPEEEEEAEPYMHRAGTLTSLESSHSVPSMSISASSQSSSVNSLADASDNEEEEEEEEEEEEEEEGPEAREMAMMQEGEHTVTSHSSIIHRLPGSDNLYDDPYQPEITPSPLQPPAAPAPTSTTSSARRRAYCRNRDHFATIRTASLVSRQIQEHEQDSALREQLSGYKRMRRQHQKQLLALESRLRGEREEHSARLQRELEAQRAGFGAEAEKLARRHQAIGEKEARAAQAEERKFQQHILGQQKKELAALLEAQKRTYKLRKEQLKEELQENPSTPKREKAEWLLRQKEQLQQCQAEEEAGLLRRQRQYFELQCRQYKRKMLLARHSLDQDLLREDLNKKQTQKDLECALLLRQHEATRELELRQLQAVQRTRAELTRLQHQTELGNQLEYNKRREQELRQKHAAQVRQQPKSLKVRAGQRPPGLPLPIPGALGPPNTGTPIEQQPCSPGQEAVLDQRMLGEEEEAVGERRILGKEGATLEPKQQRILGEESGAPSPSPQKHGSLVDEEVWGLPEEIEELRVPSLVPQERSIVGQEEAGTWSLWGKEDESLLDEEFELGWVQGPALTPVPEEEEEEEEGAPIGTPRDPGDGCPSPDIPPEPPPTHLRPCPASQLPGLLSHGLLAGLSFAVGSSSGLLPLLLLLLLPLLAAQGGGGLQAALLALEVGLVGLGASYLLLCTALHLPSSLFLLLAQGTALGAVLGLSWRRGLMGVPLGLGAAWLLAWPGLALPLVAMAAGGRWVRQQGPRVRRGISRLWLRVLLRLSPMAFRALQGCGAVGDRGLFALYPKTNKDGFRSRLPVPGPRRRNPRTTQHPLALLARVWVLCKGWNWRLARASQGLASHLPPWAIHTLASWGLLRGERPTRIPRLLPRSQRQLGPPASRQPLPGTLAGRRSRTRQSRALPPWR
The following applies: at 1 µM.

For assay [2], the target named is T1, Serine/threonine-protein kinase TAO2 (Homo sapiens). The conditions noted are these: at 10 µM.
The target of assay [3] is T2, Serine/threonine-protein kinase TAO3 (Homo sapiens) (UniProt Q9H2K8).
T2 sequence (whole entry): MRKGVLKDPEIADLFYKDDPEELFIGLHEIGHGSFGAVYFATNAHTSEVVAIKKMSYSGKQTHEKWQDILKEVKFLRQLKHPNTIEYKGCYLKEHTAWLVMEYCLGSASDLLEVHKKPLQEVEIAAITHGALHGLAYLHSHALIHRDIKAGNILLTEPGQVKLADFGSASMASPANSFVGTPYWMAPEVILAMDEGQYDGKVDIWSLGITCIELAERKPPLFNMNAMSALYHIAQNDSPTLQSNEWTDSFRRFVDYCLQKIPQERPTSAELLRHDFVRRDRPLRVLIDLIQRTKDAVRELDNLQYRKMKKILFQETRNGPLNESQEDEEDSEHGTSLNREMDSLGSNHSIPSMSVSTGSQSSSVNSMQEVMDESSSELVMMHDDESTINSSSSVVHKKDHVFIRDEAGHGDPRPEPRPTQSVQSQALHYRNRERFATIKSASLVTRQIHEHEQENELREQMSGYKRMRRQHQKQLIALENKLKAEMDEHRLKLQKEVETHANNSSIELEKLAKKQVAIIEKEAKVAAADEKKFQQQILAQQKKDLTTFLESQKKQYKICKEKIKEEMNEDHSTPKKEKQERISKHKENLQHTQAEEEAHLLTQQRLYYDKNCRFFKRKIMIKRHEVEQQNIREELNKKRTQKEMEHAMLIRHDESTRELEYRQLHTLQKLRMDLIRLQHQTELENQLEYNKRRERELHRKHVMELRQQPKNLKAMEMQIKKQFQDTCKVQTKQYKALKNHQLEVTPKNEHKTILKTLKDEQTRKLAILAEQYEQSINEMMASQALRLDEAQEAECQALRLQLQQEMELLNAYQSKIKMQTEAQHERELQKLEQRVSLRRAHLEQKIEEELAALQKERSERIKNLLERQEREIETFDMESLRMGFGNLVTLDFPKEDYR
The conditions noted are these: at 1 µM.

Assay [4] addresses T2, Serine/threonine-protein kinase TAO3 (Homo sapiens). The conditions noted are these: at 10 µM.
Assay [5] addresses T3, Serine/threonine-protein kinase TBK1 (Homo sapiens) (UniProt Q9UHD2).
T3 sequence (whole entry): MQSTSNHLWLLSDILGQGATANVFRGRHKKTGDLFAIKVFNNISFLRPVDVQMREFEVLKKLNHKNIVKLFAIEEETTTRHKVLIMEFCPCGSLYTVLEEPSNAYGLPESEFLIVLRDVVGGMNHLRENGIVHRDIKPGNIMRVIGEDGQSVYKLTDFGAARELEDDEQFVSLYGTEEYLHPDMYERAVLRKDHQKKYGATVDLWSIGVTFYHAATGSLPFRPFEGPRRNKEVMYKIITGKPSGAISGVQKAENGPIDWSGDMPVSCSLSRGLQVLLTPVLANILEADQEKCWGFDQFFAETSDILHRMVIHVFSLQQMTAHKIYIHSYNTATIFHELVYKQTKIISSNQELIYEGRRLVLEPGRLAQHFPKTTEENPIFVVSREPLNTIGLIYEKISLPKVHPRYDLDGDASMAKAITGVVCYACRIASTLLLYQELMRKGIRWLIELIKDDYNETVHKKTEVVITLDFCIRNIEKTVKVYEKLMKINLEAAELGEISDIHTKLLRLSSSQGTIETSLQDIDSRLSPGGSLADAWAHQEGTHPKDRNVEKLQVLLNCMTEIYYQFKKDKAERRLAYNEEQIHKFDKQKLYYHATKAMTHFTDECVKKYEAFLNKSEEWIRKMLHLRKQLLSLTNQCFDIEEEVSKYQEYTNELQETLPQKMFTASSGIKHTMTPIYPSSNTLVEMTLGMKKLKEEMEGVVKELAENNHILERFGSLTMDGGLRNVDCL
The conditions noted are these: at 1 µM.

In assay [6] the target is T3, Serine/threonine-protein kinase TBK1 (Homo sapiens). The conditions noted are these: at 10 µM.
For assay [7], the target named is T4, TGF-beta receptor type-1 (Homo sapiens) (UniProt P36897).
T4 sequence (whole entry): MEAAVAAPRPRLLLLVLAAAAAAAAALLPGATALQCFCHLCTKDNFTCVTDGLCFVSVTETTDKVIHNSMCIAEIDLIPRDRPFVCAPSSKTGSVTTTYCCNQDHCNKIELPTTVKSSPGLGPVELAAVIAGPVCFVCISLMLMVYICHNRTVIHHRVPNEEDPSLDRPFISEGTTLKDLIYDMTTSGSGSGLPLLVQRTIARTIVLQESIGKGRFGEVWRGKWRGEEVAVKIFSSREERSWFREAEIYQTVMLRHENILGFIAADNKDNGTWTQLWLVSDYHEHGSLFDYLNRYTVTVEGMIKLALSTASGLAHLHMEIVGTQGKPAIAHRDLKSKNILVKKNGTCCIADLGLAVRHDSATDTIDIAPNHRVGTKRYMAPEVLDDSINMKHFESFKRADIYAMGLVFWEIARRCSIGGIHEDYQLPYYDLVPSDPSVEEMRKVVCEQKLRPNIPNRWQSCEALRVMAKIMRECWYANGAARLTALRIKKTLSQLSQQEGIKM
The following applies: at 10 µM.

The target in assay [8] is Insulin-like growth factor 1 receptor (Homo sapiens) (UniProt P08069). The following applies: at 1 µM.
Assay [9] has the same target. The following applies: at 10 µM.
Assay [10] has as its target T5, Inhibitor of nuclear factor kappa-B kinase subunit alpha (Homo sapiens) (UniProt O15111).
T5 sequence (whole entry): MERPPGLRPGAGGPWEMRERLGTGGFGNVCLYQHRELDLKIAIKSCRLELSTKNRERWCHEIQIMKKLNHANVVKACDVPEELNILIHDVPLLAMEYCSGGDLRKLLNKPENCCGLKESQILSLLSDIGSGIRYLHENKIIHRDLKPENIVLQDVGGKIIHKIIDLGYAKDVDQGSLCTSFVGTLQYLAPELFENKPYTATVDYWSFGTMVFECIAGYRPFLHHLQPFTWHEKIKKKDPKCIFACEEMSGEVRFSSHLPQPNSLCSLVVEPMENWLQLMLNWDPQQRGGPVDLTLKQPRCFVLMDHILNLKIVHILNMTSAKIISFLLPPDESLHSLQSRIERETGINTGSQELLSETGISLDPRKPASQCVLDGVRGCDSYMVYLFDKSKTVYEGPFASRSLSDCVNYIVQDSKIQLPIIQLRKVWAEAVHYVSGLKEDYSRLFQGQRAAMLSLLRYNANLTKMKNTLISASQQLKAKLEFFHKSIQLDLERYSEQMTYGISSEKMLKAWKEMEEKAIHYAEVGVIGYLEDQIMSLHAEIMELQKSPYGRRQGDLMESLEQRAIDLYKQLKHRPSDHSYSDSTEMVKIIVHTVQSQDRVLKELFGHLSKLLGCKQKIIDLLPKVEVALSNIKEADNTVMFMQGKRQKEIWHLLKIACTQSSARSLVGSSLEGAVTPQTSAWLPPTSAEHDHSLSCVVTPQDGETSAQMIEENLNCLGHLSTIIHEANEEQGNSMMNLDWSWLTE
The following applies: at 1 µM.

The target in assay [11] is T5, Inhibitor of nuclear factor kappa-B kinase subunit alpha (Homo sapiens). The conditions noted are these: at 10 µM.
For assay [12], the target named is T6, Inhibitor of nuclear factor kappa-B kinase subunit beta (Homo sapiens) (UniProt O14920).
T6 sequence (whole entry): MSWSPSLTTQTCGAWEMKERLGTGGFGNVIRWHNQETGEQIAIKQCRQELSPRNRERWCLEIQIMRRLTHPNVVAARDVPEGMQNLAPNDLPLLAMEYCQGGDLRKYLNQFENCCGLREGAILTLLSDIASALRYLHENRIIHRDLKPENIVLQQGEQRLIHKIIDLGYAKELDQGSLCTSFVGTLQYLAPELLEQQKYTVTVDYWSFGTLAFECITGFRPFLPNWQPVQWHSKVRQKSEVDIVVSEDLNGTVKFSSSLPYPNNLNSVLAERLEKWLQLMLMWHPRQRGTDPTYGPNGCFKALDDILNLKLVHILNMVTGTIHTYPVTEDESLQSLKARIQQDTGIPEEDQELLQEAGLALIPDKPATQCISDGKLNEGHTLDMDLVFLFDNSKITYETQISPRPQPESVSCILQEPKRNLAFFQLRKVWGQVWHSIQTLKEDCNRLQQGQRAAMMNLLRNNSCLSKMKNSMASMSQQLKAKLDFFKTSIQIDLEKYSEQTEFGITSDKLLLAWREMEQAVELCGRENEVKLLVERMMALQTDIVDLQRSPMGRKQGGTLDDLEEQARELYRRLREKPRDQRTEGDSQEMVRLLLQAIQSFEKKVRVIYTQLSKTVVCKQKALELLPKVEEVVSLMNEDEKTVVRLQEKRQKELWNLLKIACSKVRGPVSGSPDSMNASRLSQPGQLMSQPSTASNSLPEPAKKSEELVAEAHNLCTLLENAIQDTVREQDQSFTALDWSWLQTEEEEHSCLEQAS
The following applies: at 10 µM.

In assay [13] the target is Insulin receptor (Homo sapiens) (UniProt P06213). The following applies: at 1 µM.
Assay [14] shares this target. The conditions noted are these: at 10 µM.
The target in assay [15] is Interleukin-1 receptor-associated kinase 1 (Homo sapiens) (UniProt P51617). The following applies: at 1 µM.
The target is the same in assay [16]. The following applies: at 10 µM.
For assay [17], the target named is T4, TGF-beta receptor type-1 (Homo sapiens). The following applies: at 1 µM.
Assay [18] deals with T6, Inhibitor of nuclear factor kappa-B kinase subunit beta (Homo sapiens). The following applies: at 1 µM.
Assay [19] deals with Insulin receptor (Homo sapiens) (UniProt P06213). The following applies: at 1 µM. This is another data set of the same source.
Assay [20] has the same target. The conditions noted are these: at 10 µM. This is another data set of the same source.

Chain of Insulin receptor (Homo sapiens) (P06213 28-758 limits assumed): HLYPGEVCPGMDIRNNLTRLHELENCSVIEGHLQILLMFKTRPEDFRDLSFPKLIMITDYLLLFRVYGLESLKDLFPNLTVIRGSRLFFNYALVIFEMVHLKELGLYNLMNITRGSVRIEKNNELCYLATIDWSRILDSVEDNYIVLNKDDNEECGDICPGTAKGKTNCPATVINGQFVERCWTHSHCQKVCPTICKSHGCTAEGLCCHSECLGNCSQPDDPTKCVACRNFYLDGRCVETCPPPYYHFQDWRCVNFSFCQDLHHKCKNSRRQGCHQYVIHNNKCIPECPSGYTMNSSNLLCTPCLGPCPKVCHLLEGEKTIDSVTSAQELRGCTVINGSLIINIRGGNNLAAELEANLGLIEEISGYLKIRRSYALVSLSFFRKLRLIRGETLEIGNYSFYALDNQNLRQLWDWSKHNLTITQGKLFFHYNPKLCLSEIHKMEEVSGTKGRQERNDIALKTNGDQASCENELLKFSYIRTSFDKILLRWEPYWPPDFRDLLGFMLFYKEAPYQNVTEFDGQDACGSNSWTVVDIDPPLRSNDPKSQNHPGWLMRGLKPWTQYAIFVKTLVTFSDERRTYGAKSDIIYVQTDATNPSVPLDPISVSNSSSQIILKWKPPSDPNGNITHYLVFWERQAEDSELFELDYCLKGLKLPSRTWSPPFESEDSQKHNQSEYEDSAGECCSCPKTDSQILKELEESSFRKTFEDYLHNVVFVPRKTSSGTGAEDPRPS
Chain of Insulin receptor (Homo sapiens) (P06213 763-1382 limits assumed): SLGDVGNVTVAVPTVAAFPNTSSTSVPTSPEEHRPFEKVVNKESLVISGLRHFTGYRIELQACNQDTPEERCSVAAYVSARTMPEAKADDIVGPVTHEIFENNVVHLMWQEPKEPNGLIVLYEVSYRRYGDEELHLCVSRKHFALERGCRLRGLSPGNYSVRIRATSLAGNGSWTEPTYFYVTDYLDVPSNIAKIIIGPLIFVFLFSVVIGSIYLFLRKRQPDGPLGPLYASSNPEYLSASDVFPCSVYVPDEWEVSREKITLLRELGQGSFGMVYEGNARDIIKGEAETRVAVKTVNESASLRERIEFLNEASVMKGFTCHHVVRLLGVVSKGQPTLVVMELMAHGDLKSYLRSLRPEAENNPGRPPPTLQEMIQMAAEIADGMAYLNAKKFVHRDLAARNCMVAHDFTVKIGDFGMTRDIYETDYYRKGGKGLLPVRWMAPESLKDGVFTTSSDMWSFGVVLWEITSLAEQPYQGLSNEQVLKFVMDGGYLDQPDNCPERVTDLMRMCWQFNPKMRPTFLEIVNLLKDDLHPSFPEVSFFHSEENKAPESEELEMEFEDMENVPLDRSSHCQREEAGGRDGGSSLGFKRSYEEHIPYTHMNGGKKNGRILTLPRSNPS
Chain of Interleukin-1 receptor-associated kinase 1 (Homo sapiens) (P51617 whole entry, looked up): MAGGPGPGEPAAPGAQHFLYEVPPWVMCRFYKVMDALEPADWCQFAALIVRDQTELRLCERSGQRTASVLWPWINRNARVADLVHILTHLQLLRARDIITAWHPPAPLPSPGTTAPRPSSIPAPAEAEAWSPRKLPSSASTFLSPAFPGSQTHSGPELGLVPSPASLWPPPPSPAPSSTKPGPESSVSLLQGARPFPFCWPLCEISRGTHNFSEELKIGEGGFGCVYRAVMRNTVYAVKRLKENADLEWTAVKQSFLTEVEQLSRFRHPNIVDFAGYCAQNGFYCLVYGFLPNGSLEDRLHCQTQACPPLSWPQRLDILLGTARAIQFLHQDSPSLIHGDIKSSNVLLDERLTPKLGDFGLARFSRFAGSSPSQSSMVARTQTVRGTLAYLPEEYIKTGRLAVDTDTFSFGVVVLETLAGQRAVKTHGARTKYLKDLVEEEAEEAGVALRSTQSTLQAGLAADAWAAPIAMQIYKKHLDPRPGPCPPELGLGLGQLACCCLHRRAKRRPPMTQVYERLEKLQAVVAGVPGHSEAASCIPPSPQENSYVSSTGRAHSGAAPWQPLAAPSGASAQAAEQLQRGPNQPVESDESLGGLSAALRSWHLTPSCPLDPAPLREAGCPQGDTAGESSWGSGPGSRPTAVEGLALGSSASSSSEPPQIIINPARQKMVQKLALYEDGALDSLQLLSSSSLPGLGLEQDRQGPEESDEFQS
Chain of Insulin-like growth factor 1 receptor (Homo sapiens) (P08069 31-736 limits assumed): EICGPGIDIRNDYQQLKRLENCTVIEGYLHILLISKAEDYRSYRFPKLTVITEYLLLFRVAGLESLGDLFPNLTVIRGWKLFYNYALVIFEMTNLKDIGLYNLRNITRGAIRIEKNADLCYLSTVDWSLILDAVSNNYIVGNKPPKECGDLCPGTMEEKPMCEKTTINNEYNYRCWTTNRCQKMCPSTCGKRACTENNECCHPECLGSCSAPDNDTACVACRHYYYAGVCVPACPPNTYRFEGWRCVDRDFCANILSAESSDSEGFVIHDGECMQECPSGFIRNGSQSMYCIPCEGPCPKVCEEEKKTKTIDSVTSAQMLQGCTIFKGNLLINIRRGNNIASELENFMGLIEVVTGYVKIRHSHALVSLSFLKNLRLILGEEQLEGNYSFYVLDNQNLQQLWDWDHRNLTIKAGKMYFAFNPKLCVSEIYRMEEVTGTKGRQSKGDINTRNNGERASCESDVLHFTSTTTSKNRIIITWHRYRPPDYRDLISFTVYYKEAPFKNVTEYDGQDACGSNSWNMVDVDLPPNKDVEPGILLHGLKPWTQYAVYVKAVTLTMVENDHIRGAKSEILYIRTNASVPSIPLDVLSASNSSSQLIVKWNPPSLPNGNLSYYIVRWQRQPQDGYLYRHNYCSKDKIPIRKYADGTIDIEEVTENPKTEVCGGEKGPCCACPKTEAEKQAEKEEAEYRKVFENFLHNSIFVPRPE
Chain of Insulin-like growth factor 1 receptor (Homo sapiens) (P08069 741-1367 limits assumed): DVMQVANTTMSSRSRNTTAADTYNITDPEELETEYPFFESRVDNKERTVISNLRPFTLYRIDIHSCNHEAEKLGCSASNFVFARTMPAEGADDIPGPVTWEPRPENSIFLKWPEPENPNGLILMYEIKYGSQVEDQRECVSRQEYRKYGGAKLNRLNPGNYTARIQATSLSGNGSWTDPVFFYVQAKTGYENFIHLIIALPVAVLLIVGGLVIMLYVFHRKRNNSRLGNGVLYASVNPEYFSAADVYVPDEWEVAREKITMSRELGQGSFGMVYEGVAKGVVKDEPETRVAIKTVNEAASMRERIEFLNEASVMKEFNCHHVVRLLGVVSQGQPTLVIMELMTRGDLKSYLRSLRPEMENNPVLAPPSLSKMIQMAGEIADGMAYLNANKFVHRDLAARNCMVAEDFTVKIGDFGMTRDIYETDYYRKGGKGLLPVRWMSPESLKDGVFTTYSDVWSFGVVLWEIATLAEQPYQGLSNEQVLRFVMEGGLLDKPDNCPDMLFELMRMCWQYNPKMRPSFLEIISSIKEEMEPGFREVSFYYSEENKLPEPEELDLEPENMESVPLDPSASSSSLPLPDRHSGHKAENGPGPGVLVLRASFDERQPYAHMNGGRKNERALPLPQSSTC

On to `CCn1cnc2c(Nc3cccc(Cl)c3)nc(N[C@@H]3CCCC[C@@H]3N)nc21`, for which the residual activity was 81% in [1]; 33% in assay [2]; 82% in assay [3]; 43% in assay [4]; 68% in [5]; 45% in assay [6]. In addition, the residual activity came to 79% in assay [7]; 71% in assay [8]; 44% in assay [9]; 99% in assay [10]; 89% in [11]; 93% in [12]. Further, the residual activity in assay [13] stood at 70%; in assay [14], 34%; in [15] it was 85%; in assay [16] it was 64%.

In the case of `C[S+]([O-])c1ccc(-c2nc(-c3ccc(F)cc3)c(-c3ccncc3)[nH]2)cc1` (stereo unspecified), the residual activity in assay [1] came to 111%; in [2], 79%; in assay [3] it was 108%; in assay [4], 79%; in [5], 124%; in assay [6], 111%. In addition, the residual activity in assay [17] turned out to be 130%; in assay [7], 77%; in [8], 117%; in [9], 122%; in assay [10] it was 113%; in assay [11], 96%. Further, the residual activity came to 104% in [18]; 101% in [12]; 94% in [19]; 129% in [20]; 103% in [13]; 98% in assay [14]. Also, the residual activity was 108% in [15] and 97% in assay [16].
